# Shown is part of a subset that was picked to be rich in hits.
# LmPK inhibitor – LmPK (Leishmania mexicana) enzyme inhibition | purified LmPK, Kinase-Glo ATP luminescence, 1 h | Potency, µM (top dose mostly 57.5 µM), for inactives: at the top dose activity change, negative = inhibition, hits mostly inhibitors | actives 0.37% (n = 290,000); note: potency is the fitted concentration of half-maximal effect; % is set by controls: 0 for no effect and ±100 for the full control effect
# Target sequence (Q27686 whole entry, looked up): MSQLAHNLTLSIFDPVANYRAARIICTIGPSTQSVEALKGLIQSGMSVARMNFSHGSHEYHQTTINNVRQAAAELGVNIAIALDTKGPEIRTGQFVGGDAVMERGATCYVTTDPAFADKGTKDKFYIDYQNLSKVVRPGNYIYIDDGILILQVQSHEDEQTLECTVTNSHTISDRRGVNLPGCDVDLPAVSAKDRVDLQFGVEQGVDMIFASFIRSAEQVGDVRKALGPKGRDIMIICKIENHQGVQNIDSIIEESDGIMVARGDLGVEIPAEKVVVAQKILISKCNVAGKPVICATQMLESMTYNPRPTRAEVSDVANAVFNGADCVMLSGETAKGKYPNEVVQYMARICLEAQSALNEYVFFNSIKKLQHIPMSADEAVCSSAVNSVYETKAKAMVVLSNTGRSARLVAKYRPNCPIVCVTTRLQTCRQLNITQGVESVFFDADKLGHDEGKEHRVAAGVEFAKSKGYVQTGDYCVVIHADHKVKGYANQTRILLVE
#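 ATP generated from ADP (0.1 mM) and PEP (0.5 mM) by 0.1 nM LmPK over 1 h at room temperature (pH 7.2 imidazole buffer) was detected by coupled luciferase luminescence. Values were normalized to uninhibited and no-enzyme wells.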
# Giardia FBPA inh – Giardia lamblia aldolase inhibition; A8B2U2; purified Giardia FBPA; Potency, µM (titrated, usually from 59.6 µM), inactives show at the highest dose activity, negative = inhibition, hits mostly inhibitors; actives 0.71% (n = 290,000); AID 2451; note: potency is the fitted concentration of half-maximal effect; % is set by controls: 0 for no effect and ±100 for the full control effect; nearly all actives have a fitted effect of over 55% in size
#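 Giardia FBPA (40 nM reagent) was preincubated 10 min at RT with compound (up to 57.5 uM final), then substrate plus GAPDH/TPI/NAD/arsenate coupling system with diaphorase/resazurin was added; resorufin fluorescence (525/598 nm) was read after 20 min.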
# Cycloheximide cs – counter-screen for Shiga toxin inhibitors: cycloheximide protein synthesis inhibition. cell reporter, cycloheximide protein synthesis inhibition counterscreen. max response, %. actives 12% (n = 300,000). AID 2314; in the data active = max response mostly above about 13%, no sharp cut-off; inactive = mostly below about 14%; note: read at 38.3 µM for the half of the compounds with a filed dose; 0% is about no effect
# Tb PYK inh – T. brucei pyruvate kinase inhibition; Potency, µM (highest dose often 76.8 µM), for the others: at the highest dose activity, negative = inhibition, hits mostly inhibitors; Q57TT1; TbPYK enzyme, Kinase-Glo Plus ATP luminescence, 45 min; actives 0.12% (n = 410,000); note: potency is the fitted concentration of half-maximal effect; % is set by controls: 0 for no effect and ±100 for the full control effect; nearly all actives have a fitted effect of over 50% in size
#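 Screened from lowest to highest concentration, compounds were pinned into TbPYK/substrate mixtures, and ADP (130 uM final) was added. Plates sat at room temperature for 45 min prior to Kinase-Glo Plus detection by luminescence.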
# Shiga inhibitor – blocks Shiga toxin action in Vero cells; Vero cells, Shiga toxin protein synthesis inhibition reporter; inhibition, % at 38.7 µM; actives 9.2% (n = 290,000); AID 2315; in the data active = inhibition mostly above about 28%, no sharp cut-off; inactive = mostly below about 43%; note: 0% is about no effect
# Sm TGR block – blocks Schistosoma mansoni thioredoxin glutathione reductase; actives 3% (n = 360,000); AID 485364; Q962Y6; Potency, µM (series often up to 114 µM), inactives show top-dose activity change, negative = inhibition, actives largely listed as inhibitors; purified TGR, DTNB reduction, TNB absorbance 405 nm; note: potency is the fitted concentration of half-maximal effect; % is set by controls: 0 for no effect and ±100 for the full control effect; nearly all actives have a fitted effect of over 60% in size
#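 First, TGR (20 nM dispensed) and NADPH were mixed with compound. Second, a 15 min room-temperature incubation followed. Third, further NADPH and then DTNB were added to start the reaction. Finally, TNB absorbance was monitored kinetically.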
# * marks the source's active call; other numbers are inactive results; ? = inconclusive; / = not tested or not shown; [ ] = another dose, or the depositor's remark. Unless noted, calls come from the whole dose curve; as a rule, active = well fitted curve in the direction sought with a large enough effect; inconclusive = small, poorly fitted or top-dose-only effect, or another doubt; inactive = no such curve, though single readings can be large; an effect the other way counts as inactive or inconclusive.
SMILES,LmPK inhibitor,Giardia FBPA inh,Cycloheximide cs,Tb PYK inh,Shiga inhibitor,Sm TGR block
CC(=O)N1[C@H](C)C=C[C@]1(Cc1ccccc1)C(=O)NCc1ccc(C)o1,/,-4.3%,/,/,/,/
O=C(CC1CS(=O)(=O)CC1CC(=O)Nc1ccc2c(c1)OCCO2)Nc1ccc2c(c1)OCCO2 (centres undefined),-6.0%,-21.7%,51.4*,-9.8%,107.2*,-8.7%
Cc1ccc(CNc2nc3ccccc3n2C)cc1,-12.3%,-1.5%,22.9*,-17.0%,27.2,8.6%
Clc1nssc1=Nc1ccccc1,-17.5%,?,12.1,?,-2.9,?
C=CCN1C(=O)/C(=C/c2ccc(Br)s2)C(=O)NC1=S,27.4%,14.9%,-3.1,-1.4%,/,2.51µM*
CCCCOc1ccc(C(=O)NCCc2csc3nc(-c4ccccc4F)nn23)cc1,/,/,/,-0.5%,/,-21.5%
COc1ccc(N/C=C(\[N+](=O)[O-])S(=O)(=O)c2ccccc2)cc1,0.4%,-9.5%,4.5,4.6%,14.0,?
COc1cc(-c2noc(C)c2C#Cc2ccc(N)cc2)cc(OC)c1OC,5.0%,-3.4%,14.1*,-13.0%,12.2,-14.8%
Oc1cc2c(cc1CN1CCN(c3ccccc3F)CC1)OCO2,13.1%,0.1%,-0.8,3.8%,13.8,1µM*
Cc1cccc(N2C(=O)C(Cl)=C(Nc3c(C)n(C)n(-c4ccccc4)c3=O)C2=O)c1C,0.1%,-25.7%,0.8,-8.4%,-12.8,8.91µM*
CCCOc1ccc(C2C(=O)N(C3CCC(C)CC3)CC(=O)N2Cc2cccc(OC)c2)cc1OC (centres undefined),/,/,/,1.3%,/,26.0%
O=C(CNS(=O)(=O)c1ccc(Cl)c(C(F)(F)F)c1)NC1CCCCCC1,/,/,/,-0.3%,/,-0.4%
Cn1c(=O)c2c(-c3ccccc3Cl)n(-c3cc(Cl)ccc3O)cc2n(C)c1=O,/,/,/,-4.9%,/,12.6µM*
Cc1cc(NC(=O)COc2cccc([N+](=O)[O-])c2)no1,-7.3%,/,-1.7,-6.6%,-7.5,44.7µM*
C[C@]12CC[C@@H]3c4ccc(O)cc4CC[C@H]3[C@@H]1CC[C@H]2O,/,4.7%,8.1,/,0.8,/
Cc1ccc(NC2CCCN(C(=O)CCc3ccncc3)C2)cc1C (centres undefined),-3.6%,/,0.8,4.4%,-3.7,-27.5%
O=C1C(N2CCOCC2)=C(n2nnc3ccccc32)C(=O)c2ccccc21,-17.8%,?,45.2*,-1.2%,26.4,?
COc1ccccc1CNC(=O)c1cc2c(=O)n(Cc3cccs3)ccc2nc1C,/,/,/,-1.5%,/,-11.3%
O=C(c1cc(-c2cccc(Cl)c2)on1)N1CCOCC1,-4.5%,-5.7%,25.1*,4.6%,137.0*,1.7%
O=C(c1ccco1)N1CCN(c2ncnc3c2cnn3-c2ccccc2)CC1,3.8%,0.4%,25.2*,0.2%,40.9,62.5%
CCN(CC)CCCC(C)n1c(-c2ccccc2)nc2c(NCCO)nc(C)nc21 (centres undefined),/,1.2%,/,/,/,/
COc1ccccc1N1CCN(C(=O)c2coc(=O)c(Br)c2)CC1,1.7%,6.9%,40.0*,-19.1%,81.2*,-0.5%
Cc1ccc(-c2cc(C(=O)Nc3cccc(S(=O)(=O)N(C)C)c3)c3ccccc3n2)o1,1.7%,-8.0%,13.9,?,-6.5,22.4µM*
C=CCN(C(C(=O)OC)C(C)C)S(=O)(=O)C=C (centres undefined),/,-0.4%,-2.5,/,-2.4,/
c1ccc2c(c1)oc1c(-c3cccc4nccn34)cccc12,/,/,/,-1.2%,/,/
SMILES,LmPK inhibitor,Giardia FBPA inh,Cycloheximide cs,Tb PYK inh,Shiga inhibitor,Sm TGR block
CN1C(=O)CC(N2CCN(C(=O)CN3CCCC3)CC2)C1=O (centres undefined),4.7%,4.6%,0.7,-3.9%,-3.4,-4.3%
Cc1[nH][nH]c(=O)c1N=Nc1ccccc1Cl,-15.9%,0.9%,22.1*,-0.6%,55.9*,0.8%
O=C(COc1ccccc1Br)Nc1ccccc1C(F)(F)F,0.9%,0.2%,23.1*,-7.4%,60.8*,/
CCOC(=O)C(=O)N/N=C/c1ccc(F)cc1,-1.6%,0.6%,1.9,5.7%,22.8,13.9%
CCOCCCNC(=O)C1CCN(Cc2cccc(OCc3ccccc3)c2)CC1,-1.9%,?,7.2,2.1%,0.6,0.5%
O=[N+]([O-])c1ncccc1OCc1ccc(Cl)c(Cl)c1,-2.2%,11.0%,38.4*,-2.8%,57.9*,2.2%
O=C(Nc1ccc(Br)cn1)c1ccc(Cl)s1,-3.2%,5.3%,54.0*,1.2%,84.0*,-1.0%
O=C(Nc1nc(COc2ccccc2)cs1)c1ccccc1F,1.0%,-3.4%,23.6,-18.1%,14.5*,3.8%
Cc1ncsc1CCC(=O)N1CCCC(C(=O)c2ccc3c(c2)OCO3)C1 (centres undefined),-2.1%,-1.5%,22.7*,1.5%,33.5,/
COc1ccc(C(=O)/C=C/Nc2ccc(S(=O)(=O)Nc3ncccn3)cc2)cc1,1.7%,3.6%,20.4*,/,37.7,-1.3%
COC(=O)c1ccc(NC(=O)c2c(NCc3ccc(OC)c(OC)c3)sc3c2CCCC3)cc1,/,/,/,-34.6%,/,-31.6%
Fc1ccccc1/C=N/n1cc(-c2ccccc2)[nH]c1=S,?,0.0%,18.0*,?,63.6*,-6.2%
CCc1nnc(NC(=O)CSc2sc3c(O)cc(=O)[nH]c3c2C#N)s1,-1.3%,?,-4.5,0.0%,13.3,35.5µM*
CN(CC(=O)c1c(N)n(C)c(=O)n(C)c1=O)c1ccccc1,1.1%,-17.5%,-1.8,6.6%,5.5,/
CC(=O)Nc1nc2ccccc2[nH]1,-0.8%,1.6%,-2.8,5.8%,5.3,3.3%
CCc1nc2ccc(C(=O)NCCc3ccc(OC)cc3OC)cc2nc1CC,/,/,/,4.6%,/,1.0%
O=C(CSc1nccn1Cc1ccccc1)NC1CCCC1,-13.2%,/,25.2*,-0.8%,17.7,-6.4%
O=C(COC(=O)/C=C/c1ccco1)Nc1ncc(Cl)cc1Cl,1.7%,0.8%,0.7,-7.2%,21.6,44.7µM*
Cc1nnc2c(Nc3cccc(O)c3)nc3ccccc3n12,/,/,/,-1.5%,/,2.5%
CC(C)c1cc(C(=O)Nc2cccc(Cl)c2)no1,?,-8.8%,30.0*,-0.6%,82.3*,0.0%
S=C(NCc1ccccc1)Nc1cccc(Cl)c1,-1.2%,-7.1%,11.6,-7.8%,25.2,?
CC(=O)Nc1cccc(NC(=O)c2cccc3cccnc23)c1,3.0%,-2.2%,19.3*,3.9%,31.5,1.0%
Cc1ccc(S(=O)(=O)N(CC(=O)NCCSc2ccc(Cl)cc2)c2ccccc2C)cc1,/,/,/,0.0%,/,2.2%
COc1cc(C(=O)Nc2c(C(=O)Nc3ccccc3F)oc3ccccc23)cc(OC)c1OC,/,/,/,-2.3%,/,-16.3%
N#Cc1ccccc1NC(=O)COC(=O)CSc1nc2ccccc2o1,0.4%,2.9%,1.4,0.0%,-5.3,3.8%

# Bioassay records: PubChem BioAssay, National Center for Advancing Translational Sciences (NCATS)
